Screening data: PubChem, National Center for Advancing Translational Sciences (NCATS)
Rows were chosen to be rich in hits. Some 17% of all compounds tested hit in one or more screens of this group.
TGFb SMAD3 inh: inhibitors of TGF-b signaling. AID 588855. Potency, µM (top dose mostly 46.1 µM), without a hit: top-dose activity, negative = inhibition, most hits filed as inhibitors. HepG2 CAGA-GFP TGF-b/SMAD3 reporter, GFP fluorescence, 18 h; TGF-beta stimulated, 500 pg/mL final. 410,000 tested, 1.2% active; further: on the % scale 0 is the no-effect control and ±100 the full control effect; nearly all actives have a fitted effect of over 65% in size
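Per well, imaged GFP fluorescence of HEPG2 CAGA-GFP cells gives the signal; cells get compound, then TGF-beta (500 pg/mL final), 18 h at 37 degrees C; %Activity versus -TGF-beta and +DMSO controls.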
HT1080NT lethal: kills 2HG-producing HT-1080-NT fibrosarcoma cells. HT-1080-NT fibrosarcoma viability, CellTiter-Glo ATP luminescence, 48 h. Potency, µM (top dose mostly 46.1 µM), without a hit: at the top dose activity, negative = less viability, most hits filed as cytotoxic. 360,000 tested, 1.6% active;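 further: NT is the 2HG producing partner of a matched IDH1 knockdown line; 0% = DMSO-treated cells and -100% = media-only wells without cells; nearly all actives have a fitted effect of over 55% in size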
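Fibrosarcoma NT cells, 750 per well in 5% FBS RPMI, were exposed to compound for 48 hours. Viability: CellTiter-Glo luminescence.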
HT1080 IDH1KD tx: toxicity to HT-1080 IDH1 knockdown cells (counter line) | 360,000 tested, 2% active | Potency, µM (top dose mostly 46.1 µM), without a hit: at the highest dose activity, negative = toxicity, most hits filed as cytotoxic | AID 686971 | HT-1080 IDH1 knockdown viability, ATP luminescence, 48 h;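 further: 0% = DMSO wells and -100% = cell-free medium wells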
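Cytotoxicity counter-line: IDH1KD HT-1080, 48 h, CellTiter-Glo. Curves classed by r2, magnitude and activity.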
TDP1 cell CPT: DT40-hTDP1 cell growth loss with CPT | 420,000 tested, 12% active | chicken DT40 Tdp1-/-;hTDP1 cells + 20 nM CPT, ATP luminescence, 48 h | Potency, µM (highest dose often 46.2 µM), for the others: at the highest dose activity change, negative = growth inhibition, actives largely listed as inhibitors; further: on the % scale 0 is the no-effect control and ±100 the full control effect; nearly all actives have a fitted effect of over 55% in size
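Cell growth measured by CellTiter-Glo luminescence after a minimum 48 h, 37 C compound exposure with 20 nM CPT in Tdp1-knockout DT40 cells stably expressing hTDP1, seeded 400/well; qHTS titration format.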
HepG2 tox: kills HepG2 cells in TGF-b inhibitor counter-screen. HepG2 CAGA-GFP viability, ATP luminescence, 18 h. Potency, µM (doses to about 46.1 µM), without a hit: at the highest dose activity change, negative = cytotoxicity, usual class: cytotoxic. 410,000 tested, 0.76% active. AID 588856
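HepG2 CAGA-GFP cells (1000/well, DMEM with 1% FBS) received compound, then TGF-beta at 500 pg/mL final, and were incubated 18 hours at 37 degrees C. Viability was read by CellTiter-Glo luminescence. Media-only wells were set as complete cell-killing and DMSO as no toxicity.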
TDP1 cell noCPT: qHTS for Inhibitors of human tyrosyl-DNA phosphodiesterase 1 (TDP1): qHTS in cells in absence of CPT; 420,000 tested, 15% active; DT40 Tdp1-/- hTDP1 cells, no CPT, ATP luminescence, 48 h; AID 686978, 2013; Potency, µM (doses to about 46.2 µM), for the others: at the top dose activity change, negative = growth inhibition, usual class: inhibitors; further: on the % scale 0 is the no-effect control and ±100 the full control effect; nearly all actives have a fitted effect of over 55% in size
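DT40 Tdp1-/-;hTDP1 cells, no CPT (DMSO vehicle only), 400 cells/well; compounds pin-transferred; ≥48 hr, 37 °C; CellTiter-Glo 30 min RT dark, luminescence read.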
* = called active by the depositor; ? = inconclusive; . = not tested or not shown; ! = not confirmed by another sample; [ ] = another dose, or the depositor's remark. The call rests on the fitted dose curve; in most records, active means well fitted curve in the direction sought with a large enough effect; inconclusive means small, poorly fitted or top-dose-only effect, or another doubt; inactive means no such curve, though single readings can be large; an effect the other way counts as inactive or inconclusive. Potency means the concentration at half of the fitted maximal effect.

SMILES	TGFb SMAD3 inh	HT1080NT lethal	HT1080 IDH1KD tx	TDP1 cell CPT	HepG2 tox	TDP1 cell noCPT
CCCC(=O)NC1CCc2cc(OC)c(OC)c(OC)c2-c2ccc(OC)c(=O)cc21 (stereo not drawn)	?	?	?	0.0164µM*	-25.3%	0.0164µM*
O=C(CNC(=O)C1CCCCC1)OCc1ccccc1	3.5%	.	.	19.3%	3.3%	0.9%
CCC(=O)C1=C(c2cccc([N+](=O)[O-])c2)N(C(=O)CC)n2c(nnc2-c2ccccc2)S1	-4.9%	.	.	4.11µM*	-4.8%	3.26µM*
Cc1nc(C)c(C(=O)NNS(=O)(=O)c2ccc3ccccc3c2)s1	-0.5%	?	?	?	2.1%	23.1µM*
O=C1NC(=S)SC1=C1CCCC1	-4.1%	17.5%	19.8%	1.4%	2.5%	1.2%
COCC(=O)Nc1nc2ccccc2s1	-26.5%	-1.9%	-1.9%	-0.2%	-1.5%	-12.2%
C[C@@H]1CCCCO[C@H](CN(C)C(=O)CCC(F)(F)F)[C@@H](C)CN([C@H](C)CO)C(=O)c2cc(NC(=O)c3ccncc3)ccc2O1	11.1%	-2.6%	-6.6%	?	9.2%	?
CCCc1c(-c2cccc(Cl)c2)ncn1CCc1ccccc1OC	.	?	?	?	.	16.4µM*
Cc1ccc(C(=O)NC(=S)Nc2ccc(-c3cc4ccccc4oc3=O)cc2)c(C)c1	-8.2%	6.4%	7.9%	?	0.6%	23.1µM*
Cc1cc(C)nc(Sc2nc(Nc3ccccc3)nc(Sc3nc(C)cc(C)n3)n2)n1	6.3%	-12.1%	-26.1%	-25.5%	15.7%	29.1µM*
COc1ccc(C(=O)CCNc2ccc3c(c2)OCCO3)cc1	-26.5%	4.3%	-7.3%	14.6µM*	-28.7%	13µM*
CC(C)(C)c1ccc(O)c(N=Cc2cccc([N+](=O)[O-])c2)c1	.	5.4%	12.0%	?	.	?
COc1ccc2cccc(N3CCN(CCNC(=O)c4ccc(F)cc4)CC3)c2c1	.	.	.	18.8µM*	.	21.1µM*
CCN(CC)c1ccc(NC(=O)CSc2ccsc2[N+](=O)[O-])c(C)c1	-8.8%	6.1%	0.5%	?	-9.6%	18.4µM*
COCc1cc(N2CCCCC2)nc(-c2ccccc2)n1	?	-9.2%	?	10.3µM*	-14.3%	18.4µM*
CSc1nc(N)nc2c1ncn2CC(=O)NCCCc1ccccc1	2.0%	-6.6%	-1.8%	?	-26.9%	14.6µM*
Cc1cccc(C)c1-n1nnnc1C(c1ccnc2ccccc12)N1CCN(c2ccccc2F)CC1 (stereo not drawn)	.	19.3%	12.6%	?	.	?
COc1ccc(N2CCN(c3ncnc4scc(-c5ccc(C)cc5)c34)CC2)cc1	-14.6%	-6.2%	2.2%	?	1.6%	?
CCC[C@@H](CN1CCC[C@H]1CN1C(N)=NC[C@H]1C(C)C)N1C[C@@H](Cc2ccccc2)N(CCCC2CCCC2)C1=N	19.0%	1.2%	0.8%	?	-10.2%	16.4µM*
CCOC(=O)C1CCN(c2cc3c(cc2NC(=O)c2cc(OC)ccc2Br)n(C)c(=O)n3C)CC1	11.0%	8.6%	14.4%	16.4µM*	-2.6%	11.6µM*
Cc1ccc2c(c1)N(C(=O)c1ccc(F)cc1)C(C)(C)CC2(C)c1ccccc1 (stereo not drawn)	1.8%	.	.	?	3.3%	20.6µM*
COc1cccc(C2CC(c3cccs3)=NN2C(=O)CCC(=O)O)c1OC (stereo not drawn)	5.2%	14.1%	25.1%	21.0%	-7.4%	-12.2%
Cc1sc2nc(C3CC3)nc(N3CCN(C(=O)c4ccc(F)cc4)CC3)c2c1C	?	?	?	?	-1.8%	23.1µM*
O=C(CN1CCN(C(=O)c2ccco2)CC1)Nc1cc(C(F)(F)F)ccc1Cl	1.8%	8.3%	0.9%[9.24 µM]	?	16.1%	23.1µM*
CC(C)Oc1ccc(CCNC(=O)CC2C(=O)NCCN2C)cc1 (stereo not drawn)	-1.2%	-8.2%	0.0%	-6.7%	-0.9%	?
SMILES	TGFb SMAD3 inh	HT1080NT lethal	HT1080 IDH1KD tx	TDP1 cell CPT	HepG2 tox	TDP1 cell noCPT
COc1ccccc1-c1ccnc(-n2ncc(C(=O)N3CCN(C4CCCC4)CC3)c2-c2ccco2)n1	.	.	.	5.0%[9.04 µM]	.	-15.9%
COc1c(-c2ccc(O)c(O)c2)oc2cc(O)cc(O)c2c1=O	1.0%	-9.1%	-23.8%	10.3µM*!	-28.2%	9.2µM*!
COC(=O)c1cc(C(=O)N2CCc3ccccc32)cc([N+](=O)[O-])c1	-1.0%	-3.1%	-5.6%	-19.5%	0.2%	-9.6%
CCNc1nc(NCC)nc(NS(=O)(=O)c2ccc(N)cc2)n1	31.9%	9.5%	10.6%	16.5%	-0.8%	-2.2%
O=C(Cn1ccnc1[N+](=O)[O-])NCCO	.	.	.	3.5%	.	-8.5%
CCC(C)NC(=O)C(=O)Nc1c2c(nn1-c1ccccc1)CS(=O)(=O)C2 (stereo not drawn)	15.7%	.	.	-11.0%	6.6%	-6.0%
CCNc1ncc2nc(-c3cccc(C#N)c3)c(=O)n(CCC#N)c2n1	.	.	.	-0.6%	.	0.5%
Cc1ccccc1NC(=O)/C=C/c1ccc([N+](=O)[O-])s1	7.08µM*	4.11µM*	3.66µM*	0.92µM*	7.94µM*	0.82µM*
O=C(N/N=C/c1c[nH]c2ccccc12)c1cccc(Cl)c1	-9.4%	2.1%	5.0%	-15.4%	-29.1%	-12.9%
CCCCn1c(N)c(N(CCC)C(=O)C2CCCC2)c(=O)[nH]c1=O	-0.2%	5.0%	7.1%	-0.4%	9.3%	10.3%
O=C(COC(=O)Cc1c(F)cccc1Cl)NC(=O)c1ccccc1	0.5%	3.7%	10.4%	-2.1%	-3.7%	-22.6%
CC[C@]1(c2ncc[nH]2)Cc2ccccc2O1	.	.	.	?	.	23.7µM*
